Laboratory results: PubChem BioAssay (Tox21)
Calls of active or inactive are those of the source. Unless noted, calls come from the whole dose curve; as a rule, active = well fitted curve in the direction sought with a large enough effect in the repeat runs; inconclusive = weak or mixed curves; inactive = no such curve, though single readings can be large; an effect the other way counts as inactive or inconclusive.

Assays:
[1] = qHTS assay to identify small molecule antagonists of the thyroid receptor (TR) signaling pathway - cell viability counter screen (AID 743064); note: nearly all actives have a fitted effect of over 50% in size; note: potency is the fitted concentration of half-maximal effect
Method in brief: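 Fluorescence from CellTiter-Fluor, added after 23.5 h exposure at 37 °C, reported viability of GH3.TRE-Luc cells co-treated with compound and 1 nM T3. Measured in the same wells as the luciferase TR readout.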

[2] = test system: thyroid hormone receptor (rat, GH3 cells); assay: qHTS assay to identify small molecule agonists of the thyroid receptor (TR) signaling pathway (AID 743066; calls by dose curve)
[3] = target: Estrogen receptor (Homo sapiens) (UniProt P03372); assay: qHTS assay to identify small molecule antagonists of the estrogen receptor alpha (ER-alpha) signaling pathway (AID 743069; active = well fitted curve in the direction sought with a large enough effect in the signal ratio in the repeat runs, not every such curve was filed as active; inconclusive = weak or mixed curves, or effect the other way; inactive = no such curve, though single readings can be large or run the other way; the % refers to the signal ratio; note: potency is the fitted concentration of half-maximal effect)
Chain of Estrogen receptor (Homo sapiens) (P03372 whole entry, looked up): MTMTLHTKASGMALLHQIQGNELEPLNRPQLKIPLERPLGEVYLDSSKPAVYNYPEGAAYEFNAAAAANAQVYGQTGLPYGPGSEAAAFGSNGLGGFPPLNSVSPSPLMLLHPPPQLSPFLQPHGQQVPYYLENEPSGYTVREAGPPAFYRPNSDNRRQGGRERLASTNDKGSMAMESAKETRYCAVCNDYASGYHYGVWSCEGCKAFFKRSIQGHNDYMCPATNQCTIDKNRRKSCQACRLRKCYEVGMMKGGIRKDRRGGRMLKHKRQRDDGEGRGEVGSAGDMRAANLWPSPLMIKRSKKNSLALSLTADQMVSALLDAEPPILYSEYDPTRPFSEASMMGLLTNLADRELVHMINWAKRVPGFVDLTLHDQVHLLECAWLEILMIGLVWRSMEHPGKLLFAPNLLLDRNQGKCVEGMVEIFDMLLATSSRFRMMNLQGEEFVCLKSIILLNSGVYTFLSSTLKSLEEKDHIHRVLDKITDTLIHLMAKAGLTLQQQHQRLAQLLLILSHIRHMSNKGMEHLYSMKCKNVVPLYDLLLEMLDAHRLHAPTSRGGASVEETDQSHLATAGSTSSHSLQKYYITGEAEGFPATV
Method in brief: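 Compound effects are measured against 17beta-estradiol stimulation in HEK293 cells with a UAS-controlled beta-lactamase reporter for ER-alpha. Exposure lasts 18 hr at 37C; LiveBLAzer B/G FRET substrate follows for 2 hr at room temperature.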

[4] = qHTS assay to identify small molecule antagonists of the estrogen receptor alpha (ER-alpha) signaling pathway - cell viability counter screen (AID 743074; calls by dose curve;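 note: HEK293 cells carrying ER-alpha-UAS-bla reporter stimulated with 17beta-estradiol; nearly all actives have a fitted effect of over 45% in size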; note: potency is the fitted concentration of half-maximal effect)
[5] = target: Estrogen receptor (Homo sapiens) (UniProt P03372); assay: qHTS assay to identify small molecule agonists of the estrogen receptor alpha (ER-alpha) signaling pathway (AID 743075; calls by dose curve; note: potency is the fitted concentration of half-maximal effect)
[6] = target: Estrogen receptor (Homo sapiens) (UniProt P03372); assay: qHTS assay to identify small molecule agonists of the estrogen receptor alpha (ER-alpha) signaling pathway using the BG1 cell line (AID 743079); conditions: BG1Luc4E2 cells, ERE-luciferase agonist, 22 h; activation: at 70.3 µM (top of the series); note: nearly all actives have a fitted effect of over 20% in size; note: potency is the fitted concentration of half-maximal effect
[7] = qHTS assay to identify small molecule antagonists of the estrogen receptor alpha (ER-alpha) signaling pathway using the BG1 cell line (AID 743080; calls by dose curve;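 note: BG1 cells stimulated with 17beta-estradiol alongside compound; nearly all actives have a fitted effect of over 25% in size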; note: potency is the fitted concentration of half-maximal effect)
Method in brief: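 Quantitative HTS on the Tox21 10K library: BG1 cells with endogenous ER-alpha and ERE-luciferase reporter, 17beta-estradiol stimulation, 21.5 h compound exposure, luminescence endpoint with parallel fluorescence cytotoxicity counter-read.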

[8] = qHTS assay to identify small molecule antagonists of the estrogen receptor alpha (ER-alpha) signaling pathway using the BG1 cell line - cell viability counter screen (AID 743081);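 note: compound given together with 17beta-estradiol as the ER stimulus; nearly all actives have a fitted effect of over 45% in size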; note: potency is the fitted concentration of half-maximal effect
[9] = target: Aromatase (Homo sapiens) (UniProt P11511); assay: qHTS assay to identify aromatase inhibitors (AID 743083); note: nearly all actives have a fitted effect of over 55% in size; note: potency is the fitted concentration of half-maximal effect
Chain of Aromatase (Homo sapiens) (P11511 whole entry, looked up): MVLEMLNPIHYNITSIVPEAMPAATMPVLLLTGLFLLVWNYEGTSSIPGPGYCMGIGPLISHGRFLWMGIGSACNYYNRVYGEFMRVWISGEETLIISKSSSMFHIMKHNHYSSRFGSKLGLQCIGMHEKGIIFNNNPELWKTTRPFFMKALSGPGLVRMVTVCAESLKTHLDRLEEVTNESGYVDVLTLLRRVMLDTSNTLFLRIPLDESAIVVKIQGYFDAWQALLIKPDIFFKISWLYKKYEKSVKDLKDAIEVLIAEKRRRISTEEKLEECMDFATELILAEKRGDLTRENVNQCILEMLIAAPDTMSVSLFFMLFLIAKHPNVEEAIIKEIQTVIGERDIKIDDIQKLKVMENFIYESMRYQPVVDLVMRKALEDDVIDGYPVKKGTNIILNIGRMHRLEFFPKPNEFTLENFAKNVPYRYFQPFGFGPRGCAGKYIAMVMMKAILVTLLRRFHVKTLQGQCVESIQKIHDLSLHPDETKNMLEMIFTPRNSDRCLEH

[10] = qHTS assay to identify aromatase inhibitors - cell viability counter screen (AID 743084);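 note: cells stimulated with testosterone during compound exposure; nearly all actives have a fitted effect of over 55% in size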; note: potency is the fitted concentration of half-maximal effect
[11] = qHTS assay to identify small molecule that activate the aryl hydrocarbon receptor (AhR) signaling pathway - cell viability counter screen (AID 743086); note: nearly all actives have a fitted effect of over 45% in size; note: potency is the fitted concentration of half-maximal effect
Method in brief: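 Cytotoxicity counter screen: CellTiter-Fluor signal (30 min, 37 C) in 4000 HepG2 cells/well carrying the DRE-luciferase reporter, following 24 h compound exposure at 37 C.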

[12] = target: Peroxisome proliferator-activated receptor gamma (Homo sapiens) (UniProt P37231); assay: qHTS assay to identify small molecule agonists of the peroxisome proliferator-activated receptor gamma (PPARg) signaling pathway (AID 743094; active = well fitted activation curve with a large enough effect in the signal ratio in the repeat runs, not every such curve was filed as active; inconclusive = weak or mixed curves, or effect the other way; inactive = no such curve, though single readings can be large or run the other way; the % refers to the signal ratio; note: potency is the fitted concentration of half-maximal effect)
Chain of Peroxisome proliferator-activated receptor gamma (Homo sapiens) (P37231 whole entry, looked up): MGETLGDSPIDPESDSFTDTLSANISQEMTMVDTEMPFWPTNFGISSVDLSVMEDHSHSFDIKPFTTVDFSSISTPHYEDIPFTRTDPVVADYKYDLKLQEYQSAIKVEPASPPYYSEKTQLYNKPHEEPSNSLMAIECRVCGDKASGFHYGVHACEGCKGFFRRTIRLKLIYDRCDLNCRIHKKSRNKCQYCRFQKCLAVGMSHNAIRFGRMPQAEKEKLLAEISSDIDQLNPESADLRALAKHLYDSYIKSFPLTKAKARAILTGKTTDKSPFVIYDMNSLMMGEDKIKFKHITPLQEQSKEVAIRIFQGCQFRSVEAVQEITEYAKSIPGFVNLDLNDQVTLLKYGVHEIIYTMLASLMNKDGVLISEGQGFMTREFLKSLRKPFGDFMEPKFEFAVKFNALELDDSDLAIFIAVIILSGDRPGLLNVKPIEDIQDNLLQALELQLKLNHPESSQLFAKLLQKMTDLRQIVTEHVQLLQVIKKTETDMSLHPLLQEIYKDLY
Method in brief: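 GeneBLAzer PPARg UAS-bla HEK293H cells were plated, rested 5 h, then exposed to compounds for 17 h at 37C. Beta-lactamase activity was read by LiveBLAzer B/G FRET substrate fluorescence after 1 h at room temperature.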

[13] = qHTS assay to identify small molecule phospholipidosis (PLD) inducers (AID 1259344; active = well fitted curve in the direction sought with a large enough effect; inconclusive = small, poorly fitted or top-dose-only effect, or another doubt; inactive = no such curve, though single readings can be large; an effect the other way counts as inactive or inconclusive; note: potency is the fitted concentration of half-maximal effect)
Method in brief: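 Fluorescent phospholipid staining (LipidTOX Red) measured by automated microscopy in fixed HepG2 cells after 24 h treatment; nuclei counterstained with Hoechst 33342; amiodarone as reference inducer.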

[14] = target: Nuclear receptor subfamily 1 group I member 2 (Rattus norvegicus) (UniProt Q9R1A7); assay: Rat pregnane X receptor (rPXR) activation by small molecules, qHTS assay (AID 1346983); conditions: rPXR luciferase reporter cells, One-Glo luminescence, 24 h; max activation: active compounds read high; note: nearly all actives have a fitted effect of over 20% in size; note: potency is the fitted concentration of half-maximal effect
Chain of Nuclear receptor subfamily 1 group I member 2 (Rattus norvegicus) (Q9R1A7 whole entry, looked up): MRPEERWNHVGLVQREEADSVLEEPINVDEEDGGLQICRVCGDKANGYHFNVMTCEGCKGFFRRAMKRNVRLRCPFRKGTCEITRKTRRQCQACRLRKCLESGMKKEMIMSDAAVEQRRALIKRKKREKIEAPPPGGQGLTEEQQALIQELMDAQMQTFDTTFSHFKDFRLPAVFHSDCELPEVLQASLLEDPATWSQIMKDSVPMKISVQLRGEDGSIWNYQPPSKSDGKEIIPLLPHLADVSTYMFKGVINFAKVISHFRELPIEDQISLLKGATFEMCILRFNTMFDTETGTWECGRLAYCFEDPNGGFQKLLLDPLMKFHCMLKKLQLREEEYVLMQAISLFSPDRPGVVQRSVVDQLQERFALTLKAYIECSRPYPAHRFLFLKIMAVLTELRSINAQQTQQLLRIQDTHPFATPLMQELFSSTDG
Method in brief: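 Luminescent readout (One-Glo luciferase, 30 min room temperature) followed 24 hr compound treatment at 37 C of rPXR cells plated 2,000 per well and preincubated 5hr; qHTS format with compounds delivered in DMSO.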

[15] = target: Nuclear receptor subfamily 1 group I member 2 (Homo sapiens) (UniProt O75469); assay: Human pregnane X receptor (PXR) activation by small molecules, qHTS assay (AID 1346985); note: nearly all actives have a fitted effect of over 40% in size; note: potency is the fitted concentration of half-maximal effect
Method in brief: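 DPX-2 cells (HepG2 co-transfected with a PXR response element and a CYP3A4-promoter luciferase construct) were seeded at 2,000 per well, rested 5 hr at 37C, then exposed to DMSO-dissolved compounds for 24 hr. Activation was read as luciferase luminescence.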

[16] = qHTS assay to identify small molecule antagonists of the thyroid receptor (TR) signaling pathway (AID 743065); note: nearly all actives have a fitted effect of over 55% in size; note: potency is the fitted concentration of half-maximal effect
Method in brief: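 Antagonism measured as loss of luciferase signal in GH3 cells stably carrying a TRE-luciferase reporter, co-treated with compound and T3 (1 nM final) for 23.5 h at 37 C. Viability was read in the same well by CellTiter-Fluor.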

[17] = target: Aryl hydrocarbon receptor (Homo sapiens) (UniProt P35869); assay: qHTS assay to identify small molecule that activate the aryl hydrocarbon receptor (AhR) signaling pathway (AID 743085); note: nearly all actives have a fitted effect of over 15% in size; note: potency is the fitted concentration of half-maximal effect;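 for activation: HG2L7.5c1 human HepG2 liver cells with stably integrated DRE-driven firefly reporter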
Chain of Aryl hydrocarbon receptor (Homo sapiens) (P35869 whole entry, looked up): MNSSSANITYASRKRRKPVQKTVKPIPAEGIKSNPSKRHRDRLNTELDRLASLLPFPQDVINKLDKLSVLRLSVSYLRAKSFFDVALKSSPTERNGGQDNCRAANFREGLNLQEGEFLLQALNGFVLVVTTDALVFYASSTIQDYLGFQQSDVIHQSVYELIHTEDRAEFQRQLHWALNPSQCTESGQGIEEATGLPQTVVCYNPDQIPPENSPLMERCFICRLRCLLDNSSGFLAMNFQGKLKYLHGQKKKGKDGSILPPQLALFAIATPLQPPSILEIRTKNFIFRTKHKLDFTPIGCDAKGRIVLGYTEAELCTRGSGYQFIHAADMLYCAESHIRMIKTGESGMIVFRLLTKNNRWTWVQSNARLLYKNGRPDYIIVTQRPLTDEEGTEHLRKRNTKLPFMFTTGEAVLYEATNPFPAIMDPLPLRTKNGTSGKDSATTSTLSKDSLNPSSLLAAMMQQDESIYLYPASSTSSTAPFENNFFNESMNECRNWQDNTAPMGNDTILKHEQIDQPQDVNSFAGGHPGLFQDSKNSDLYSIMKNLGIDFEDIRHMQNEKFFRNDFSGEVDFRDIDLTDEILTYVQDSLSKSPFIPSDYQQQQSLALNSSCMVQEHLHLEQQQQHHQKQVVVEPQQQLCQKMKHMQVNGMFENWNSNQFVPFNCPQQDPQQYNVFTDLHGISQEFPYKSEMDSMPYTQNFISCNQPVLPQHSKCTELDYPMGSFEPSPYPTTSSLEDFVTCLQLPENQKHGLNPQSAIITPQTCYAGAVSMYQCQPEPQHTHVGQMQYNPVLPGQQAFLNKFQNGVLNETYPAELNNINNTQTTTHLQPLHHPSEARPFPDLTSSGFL
Method in brief: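 Cell line HG2L7.5c1 (human hepatoma, 20× DRE-luc). Plated, 5 h 37C, compound/DMSO added, 24 h 37C. CellTiter-Fluor 30 min 37C → fluorescence; then ONE-Glo 30 min RT → luminescence.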

[18] = target: Nuclear receptor subfamily 1 group I member 2 (Homo sapiens) (UniProt O75469); assay: CYP3A4 induction through human pregnane X receptor (PXR) by small molecules, qHTS assay (AID 1346984); note: nearly all actives have a fitted effect of over 40% in size
Method in brief: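 DPX-2 HepG2 cells carrying a PXR response element and CYP3A4-promoter luciferase construct, treated with compounds 24 hr at 37C. Then P450-Glo CYP3A4 Luciferin-IPA substrate (3uM final) for 3 hr at 37C, One-Glo added, luminescence read.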
% is set by controls: 0 for no effect and ±100 for the full control effect.

COC(=O)[C@H]1[C@H]2C[C@@H]3c4[nH]c5cc(OC)ccc5c4CCN3C[C@H]2C[C@@H](OC(=O)/C=C/c2cc(OC)c(OC)c(OC)c2)[C@@H]1OC
inactive: Potency [1] | Potency [2] | Potency [3] | Potency [4] | Potency [5] | Potency [6] | Potency [7] | Potency [8] | Potency [9] | Potency [10] | Potency [11] | Potency [12] | Potency [13] | max activation [14] -2.27% | Potency [15]

N[C@H](CC(=O)O)C(=O)O
inactive: Potency [1] | Potency [16] | Potency [2] | Potency [4] | Potency [5] | Potency [6] | Potency [7] | Potency [8] | Potency [9] | Potency [10] | Potency [17] | Potency [11] | Potency [13] | max activation [14] 2.19%

Cc1cc(C)c(NC(=O)C[C@H](CC(=O)O)c2cccc3ccccc23)c(C(=O)N2CCC3(CCCC3)CC2)c1
inactive: Potency [16] | Potency [2] | Potency [3] | Potency [5] | Potency [8] | Potency [9] | Potency [10] | Potency [17] | Potency [11] | Potency [12] | Potency [13] | max activation [14] 1.3% | Potency [18]
active: Potency [6] 29.8 µM

CCCCCCOc1ccc(C(=N)N(CCCC)CCCC)c2ccccc12
inactive: Potency [17] | Potency [13] | max activation [14] -20.9%
active: Potency [1] 5.31 µM | Potency [16] 5.31 µM | Potency [4] 9.52 µM | Potency [8] 33.5 µM | Potency [9] 13.3 µM | Potency [10] 16.8 µM | Potency [11] 18.8 µM

CC(=C\c1ccccc1)/C=C1/SC(=S)N(CC(=O)O)C1=O
active: Potency [8] 29.8 µM
inactive: Potency [2] | Potency [3] | Potency [4] | Potency [5] | Potency [6] | Potency [7] | Potency [9] | Potency [10] | Potency [17] | Potency [11] | Potency [13] | max activation [14] 4.01% | Potency [18]

CO[C@H]1C=CO[C@@]2(C)Oc3c(C)c(O)c4c(O)c(c5c(nc6cc(C)ccn65)c4c3C2=O)NC(=O)/C(C)=C\C=C[C@H](C)[C@H](O)[C@@H](C)[C@@H](O)[C@@H](C)[C@H](OC(C)=O)[C@@H]1C
inactive: Potency [1] | Potency [16] | Potency [2] | Potency [8] | Potency [13] | max activation [14] -6.53%
active: Potency [15] 10 µM

CC[C@H](C)[C@H]1O[C@]2(CC[C@@H]1C)C[C@@H]1C[C@@H](C/C=C(\C)[C@@H](O[C@H]3C[C@H](OC)[C@@H](O[C@H]4C[C@H](OC)[C@@H](O)[C@H](C)O4)[C@H](C)O3)[C@@H](C)/C=C/C=C3\CO[C@@H]4[C@H](O)C(C)=C[C@@H](C(=O)O1)[C@]34O)O2
inactive: Potency [9] | Potency [10] | Potency [11] | Potency [13] | max activation [14] -15.7% | Potency [18]
active: Potency [3] 7.56 µM [inconclusive] | Potency [4] 19 µM

CC(C)NCC(O)COc1ccccc1-n1cccc1 (stereo not given)
inactive: Potency [16] | Potency [2] | Potency [4] | Potency [8] | Potency [9] | Potency [10] | Potency [17] | Potency [11] | Potency [12] | Potency [13] | max activation [14] 1.86% | Potency [18]

C#C[C@]1(O)CC[C@H]2[C@@H]3CCC4=C(CCC(=O)C4)[C@H]3CC[C@@]21C
inactive: Potency [4] | Potency [7] | Potency [8] | Potency [9] | Potency [10] | Potency [17] | Potency [11] | Potency [12] | Potency [13] | max activation [14] 5.01% | Potency [15]

CC(C)(CO)[C@@H](O)C(=O)NCCC(=O)NCCSSCCNC(=O)CCNC(=O)[C@H](O)C(C)(C)CO
inactive: Potency [1] | Potency [16] | Potency [2] | Potency [3] | Potency [4] | Potency [5] | Potency [6] | Potency [7] | Potency [8] | Potency [9] | Potency [10] | Potency [17] | Potency [11] | Potency [12] | Potency [13] | max activation [14] -1.96% | Potency [15]

CO[C@H]1C[C@@H]2CC[C@@H](C)[C@@](O)(O2)C(=O)C(=O)N2CCCC[C@H]2C(=O)O[C@H]([C@H](C)C[C@@H]2CC[C@@H](OCCO)[C@H](OC)C2)CC(=O)[C@H](C)/C=C(\C)[C@@H](O)[C@@H](OC)C(=O)[C@H](C)C[C@H](C)/C=C/C=C/C=C/1C
inactive: Potency [2] | Potency [6] | Potency [17] | Potency [13] | max activation [14] -9.27% | Potency [18]
active: Potency [16] 0.0027 µM | Potency [7] 0.0047 µM | Potency [8] 21.1 µM | Potency [10] 11.9 µM | Potency [11] 11.9 µM

COc1ccc2c(c1)N(C[C@H](C)CN(C)C)c1ccccc1S2
inactive: Potency [2] | Potency [3] | Potency [4] | Potency [5] | Potency [6] | Potency [7] | Potency [8] | Potency [17] | Potency [12] | max activation [14] -5.19%
active: Potency [1] 4.52 µM | Potency [16] 10.1 µM | Potency [13] 8.91 µM

C#C[C@]1(O)CC[C@H]2[C@@H]3CCC4=CC(=O)CC[C@@H]4[C@H]3C(=C)C[C@@]21CC
inactive: Potency [1] | Potency [4] | Potency [9] | Potency [10] | Potency [17] | Potency [11] | Potency [12] | Potency [13] | Potency [18]
active: Potency [5] 2.39 µM [inconclusive] | Potency [6] 1.88 µM | Potency [14] 7.94 µM

CCCCC[C@H](O)/C=C/[C@H]1[C@H](O)CC(=O)[C@@H]1CCCCCCC(=O)O
inactive: Potency [1] | Potency [4] | Potency [5] | Potency [6] | Potency [8] | Potency [9] | Potency [10] | Potency [17] | Potency [11] | Potency [13] | max activation [14] -0.783% | Potency [18]

Cn1c(O)c(N=NC(N)=S)c2ccccc21
inactive: Potency [4] | Potency [5] | Potency [6] | Potency [13] | Potency [18]
active: Potency [16] 29.8 µM | Potency [17] 1.06 µM | Potency [11] 2.98 µM | Potency [12] 21.3 µM | Potency [15] 14.1 µM
